Measured values published in PubChem BioAssay (NCI).
Compounds without any hit were thinned out: in the full panel of roughly 83,000, 20% have a hit.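 The endpoint reported here, percent growth, reads 100 for growth as untreated, 0 for no net growth and -100 for all cells dead.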 A number with no mark means an inactive call. The source made the active and inactive calls. How the source made its calls: active means growth percent below 10; inactive means the rest.

How the values were obtained:
Assay in all cases: NCI-60 one-dose screen, 48 h (100 = growth as untreated, 0 = no growth, -100 = all killed)
Conditions in all cases: 10 µM unless noted
NCI-H23 lung = tested on: NCI-H23 lung
NCI-H226 lung = tested on: NCI-H226 lung
NCI-H322M lung = tested on: NCI-H322M lung
HOP-62 NSCLC = tested on: HOP-62 NSCLC
NCI-H460 lung = tested on: NCI-H460 lung
HOP-92 NSCLC = tested on: HOP-92 NSCLC
NCI-H522 lung = tested on: NCI-H522 lung
A549/ATCC NSCLC = tested on: A549/ATCC NSCLC
786-0 renal = tested on: 786-0 renal
COLO 205 colon = tested on: COLO 205 colon
DU-145 prostate = tested on: DU-145 prostate
K-562 leukemia = tested on: K-562 leukemia
MALME-3M melanoma = tested on: MALME-3M melanoma
MDA-MB-231 breast = tested on: MDA-MB-231 breast
RXF 393 renal = tested on: RXF 393 renal
SF-268 CNS = tested on: SF-268 CNS
SF-295 CNS = tested on: SF-295 CNS
SF-539 CNS = tested on: SF-539 CNS
UACC-257 melanoma = tested on: UACC-257 melanoma
M14 melanoma = tested on: M14 melanoma

| Structure (SMILES) | growth (NCI-H23 lung) | growth (NCI-H226 lung) | growth (NCI-H322M lung) | growth (HOP-62 NSCLC) | growth (NCI-H460 lung) | growth (HOP-92 NSCLC) | growth (NCI-H522 lung) | growth (A549/ATCC NSCLC) | growth (786-0 renal) | growth (COLO 205 colon) | growth (DU-145 prostate) | growth (K-562 leukemia) | growth (MALME-3M melanoma) | growth (MDA-MB-231 breast) | growth (RXF 393 renal) | growth (SF-268 CNS) | growth (SF-295 CNS) | growth (SF-539 CNS) | growth (UACC-257 melanoma) | growth (M14 melanoma) |
| --- | --- | --- | --- | --- | --- | --- | --- | --- | --- | --- | --- | --- | --- | --- | --- | --- | --- | --- | --- | --- |
| COC(=O)c1c(C(=O)OC)c2c3ccccc3c3ccccc3n2c1C(=O)C(C)(C)C | 82.8% | 85.7% | 105% | 118% | 80.3% | 55.7% | 73.6% | 101% | 86.6% | 80.1% | 95.7% | 47.1% | 100% | 73.5% | 82.3% | 89.3% | 81.7% | 83.3% | 94.8% | 74.3% |
| COc1c(F)ccc(C(=O)Nc2ccc3nc(NC(=O)C4CCCN(S(=O)(=O)c5ccc(C(C)(C)C)cc5)C4)sc3c2)c1F (stereo not given) | 66.6% | 64.1% | 80.3% | 88.9% | 57.3% | 6.58% (active) | 66.7% | 64.1% | 56% | 80.9% | 79.5% | 26.5% | 77.3% | 47% | 14.9% | 68.5% | 78.3% | 74% | 69.3% | 87.6% |
| Nc1nnc(-c2cncc(Br)c2)c(-c2c[nH]c3ccc(Br)cc23)n1 | 70.7% | 76.5% | 78.2% | 72.7% | 39.6% | 83.3% | 17.9% | 49.2% | 55.5% | 51.3% | 85.9% | 19.1% | 74.1% | 48.7% | 55.6% | 77.1% | 74.5% | 52.3% | 73.9% | 44.5% |
| CN1CCN(CCS(=O)(=O)Nc2cc(-c3ccc4ncnc(Nc5ccc(F)c(Cl)c5)c4c3)cnc2Cl)CC1 | 13% | 48.9% | -15.5% (active) | 39.9% | 54.7% | -10.2% (active) | 10.1% | 55.6% | 19.4% | -31.9% (active) | 14.8% | 20.2% | -90.5% (active) | -41.3% (active) | -1.07% (active) | 40.8% | 7.8% (active) | -8.6% (active) | 18.2% | 20.9% |
| Cc1ccc(C(=O)Nc2cccc(C(=O)NC(=S)Nc3ccc(S(N)(=O)=O)cc3)c2)cc1 | 76.9% | 67.5% | 87.3% | 74.9% | 77.8% | 67.5% | 48.6% | 74.7% | 81.7% | 98.4% | 77.3% | 71.2% | 59.8% | 81.3% | 46.4% | 61.4% | 60.3% | 76.4% | 79.1% | 83.7% |
| O=C(OCCOCCO)N(c1cccc(Br)c1)c1nc(SCCN2CCOCC2)nc2c1cnn2CC(Cl)c1ccc(Br)cc1 (stereo not given) | -0.582% (active) | 32.1% | 50.9% | 32.9% | 8.55% (active) | 30.9% | -40.9% (active) | 15.2% | -4.79% (active) | -42.3% (active) | 41.3% | 2.12% (active) | -29.1% (active) | 1.49% (active) | -30% (active) | 5.17% (active) | -66.6% (active) | -25.2% (active) | 2.33% (active) | -14.1% (active) |
| O=C(Nc1nc2ccc([N+](=O)[O-])cc2s1)Nc1ccc(Cl)cc1Cl | 18.2% | 61.1% | 72.2% | 39.8% | 27.6% | 29.1% | 20.3% | 55.8% | 19.6% | 74.7% | 64.1% | 24.6% | 52.4% | 1.5% (active) | 20% | 66.1% | 17.2% | 11.7% | 60.3% | 77.9% |
| CC[C@]12C=CCN3CC[C@]4(C(=C(C(=O)OC)C1)Nc1cc(OC)c([C@@H]5[C@H]6O[C@H]6[C@@]6(CC)CC(C(=O)OC)=C7Nc8cc(O)ccc8[C@@]78CCN5[C@@H]68)cc14)[C@@H]32 | -18.8% (active) | -58.1% (active) | 33.6% | 32.2% | -68.4% (active) | -41.9% (active) | -31.2% (active) | 17.2% | -8% (active) | -70.2% (active) | 23.2% | -3.65% (active) | -77.4% (active) | -54.2% (active) | -34.2% (active) | 22.3% | -47.2% (active) | -38.4% (active) | -10.2% (active) | -28.4% (active) |
